Source: PubChem BioAssay (Tox21)
Results filed as inconclusive are left out. A call without a number means that no potency is given here. A number with no mark means an inactive call. The source made the active and inactive calls. Calls come from the whole dose curve; as a rule, active = well fitted activation curve with a large enough effect in the repeat runs; inconclusive = weak or mixed curves; inactive = no such curve, though single readings can be large or run the other way.

Molecular target: Nuclear receptor subfamily 1 group I member 2 (Homo sapiens) (UniProt O75469)
Sequence (O75469 whole entry, looked up): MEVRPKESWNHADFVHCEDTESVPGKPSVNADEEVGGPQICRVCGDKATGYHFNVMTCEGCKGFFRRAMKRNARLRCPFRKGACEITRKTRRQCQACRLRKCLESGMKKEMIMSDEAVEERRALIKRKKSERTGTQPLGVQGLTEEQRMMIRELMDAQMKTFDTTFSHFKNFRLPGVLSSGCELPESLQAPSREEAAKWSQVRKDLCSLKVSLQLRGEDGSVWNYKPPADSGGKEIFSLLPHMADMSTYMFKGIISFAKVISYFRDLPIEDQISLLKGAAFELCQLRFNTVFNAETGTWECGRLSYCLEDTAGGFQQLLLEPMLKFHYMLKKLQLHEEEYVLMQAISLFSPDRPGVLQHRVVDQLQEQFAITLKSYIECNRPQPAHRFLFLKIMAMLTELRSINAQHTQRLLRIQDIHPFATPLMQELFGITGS
Experiment: Human pregnane X receptor (PXR) small molecule agonists, qHTS assay (AID 1346982); note: nearly all actives have a fitted effect of over 35% in size
Conditions: PXR-Luc HepG2, CYP3A4 luciferase reporter, 24 h; series mostly up to 92.4 µM
Source text: National Center for Advancing Translational Sciences [NCATS]
NIH Chemical Genomics Center [NCGC]
U.S. Environmental Protection Agency [EPA]
National Institutes of Environmental Health Sciences [NIEHS]
National Toxicology Program [NTP]
The human pregnane X receptor (hPXR) regulates the expression of several drug metabolizing enzymes and induction of these proteins is a major mechanism for developing drug resistance in cancer. One such key enzyme catalyzing the drug metabolism is cytochrome P450 3A4 (CYP3A4). Changes in CYP3A4 expression affect drug metabolism, thereby reducing the therapeutic efficacy and altering toxicological response to a drug and which finally causes adverse drug interaction. To screen Tox21 libraries for compounds that activate hPXR-mediated CYP3A4 gene expression, PXR-Luc HepG2 cells were used.
PXR-Luc HepG2 cells were dispensed at 2,000 per well in 5uL of assay medium containing 5% charcoal-stripped FBS into white solid bottom 1536-well plates (Corning Life Sciences, Corning, NY) using a Multidrop Combi (Thermo Scientific, Waltham, MA) dispenser. The assay plates were incubated at 37 C and 5% CO2 for 5hr, and then 23nL of compounds dissolved in DMSO and positive control were transferred using a Pintool station (Wako, San Diego, CA). The assay plates were incubated at 37C and 5% CO2 for 24hr. For luciferase read, 4uL of ONE-Glo reagent (Promega Corporation, Madison, WI) was added to each well of the assay plates using Flying Reagent Dispenser (FRD, Aurora Discovery, San Diego, CA) and incubated the assay plates at room temperature for 30min. The luminescence signal was quantified using a ViewLux plate reader (Perkin Elmer, Shelton, CT).
Potency is the fitted concentration of half-maximal effect.

| SMILES | activation | Potency |
| --- | --- | --- |
| CCCCCCCCCCCCCCCCI | 0.718% [at 19 µM] |  |
| CC(C)COC(=O)CCCCC(=O)OCC(C)C |  | inactive |
| NC(Cc1c[nH]c2ccccc12)C(=O)O (stereo not given) |  | inactive |
| Nc1cc(C(=O)O)ccc1Cl |  | inactive |
| Cc1oc(=O)oc1CN1CCN(c2cc3c(cc2F)c(=O)c(C(=O)O)c2n3C(C)S2)CC1 (stereo not given) |  | inactive |
| COc1ccc(N=Nc2cc(C)c(N=Nc3ccc(S(=O)(=O)O)cc3)cc2OC)cc1 |  | inactive |
| CCCCOC(=O)[C@@H](C)Oc1ccc(Oc2ccc(C(F)(F)F)cn2)cc1 |  | inactive |
| Cc1ccccc1OCC1CO1 (stereo not given) |  | inactive |
| FC(F)(F)c1ccc(Cl)cc1Cl |  | inactive |
| N#CCCOCCOCCC#N |  | inactive |
| CCOC(=O)CC#N |  | inactive |
| Nc1cc(Cl)cc(S(=O)(=O)O)c1O |  | inactive |
| CC(C)(C)c1ccc(C=O)cc1 |  | inactive |
| NCCc1ccn[nH]1 |  | inactive |
| O=S(=O)(O)SSS(=O)(=O)O |  | inactive |
| C=C[C@@H](C)CCC=C(C)C |  | inactive |
| C[C@H](CCC(=O)NCC(=O)O)[C@H]1CC[C@H]2[C@@H]3[C@H](O)C[C@@H]4C[C@H](O)CC[C@]4(C)[C@H]3C[C@H](O)[C@]12C |  | inactive |
| CCCOCCOCCOCCO |  | inactive |
| O=c1cc(O)c(Cl)c[nH]1 |  | inactive |
| CCCCCCCCOC(C)=O |  | inactive |

| SMILES | activation | Potency |
| --- | --- | --- |
| CCC1COC(=O)O1 (stereo not given) |  | inactive |
| Nc1ccc(C(=O)OCC(O)CO)cc1 (stereo not given) |  | inactive |
| OCCCCCCCl |  | inactive |
| COC(OC)C(C)c1ccccc1 (stereo not given) |  | inactive |
| Nc1ccnc(=O)[nH]1 |  | inactive |
| CCCCOC(=O)C(C)OC(=O)CCC (stereo not given) |  | inactive |
| CC(Cl)COP(=O)(OCC(C)Cl)OCC(C)Cl (stereo not given) |  | 13.6 µM (active) |
| CCN(CCC#N)c1ccccc1 |  | inactive |
| CC(C)COC(=O)CC(C(=O)OCC(C)C)S(=O)(=O)O (stereo not given) |  | inactive |
| CC(C)CCO |  | inactive |
| CC(=O)OC(C)c1ccccc1 (stereo not given) |  | inactive |
| O=C1CC[C@H](C(=O)N2CCCCC2)N1 |  | inactive |
| Cc1ccccc1N1CCN(CCc2nnc3n2CCCC3)CC1 |  | inactive |
| CO[Si](CCCCl)(OC)OC |  | inactive |
| Cc1ccccc1C(=O)N1CC/C(=N\OS(=O)(=O)O)c2ccc(Cl)cc21 |  | inactive |
| O=C(CN1CCN(Cc2ccc3c(c2)OCO3)CC1)N1c2ccccc2Sc2ccccc21 |  | 11.9 µM (active) |
| O=S(=O)(O)CCO |  | inactive |
| CCCCCCCCCCCCC1CO1 (stereo not given) |  | inactive |
| O=C(/C=C/c1ccccc1)NCCO |  | inactive |
| CC(=O)OC(C)(C)Cc1ccccc1 |  | inactive |
